This note sets out measurements from the supplement of paper PMC3334620.

Whole data set: some 33,000 sequences, median “E-score (-0.5 to 0.5)” near -0.0014, cut for the highest 2% near 0.25. What follows is part of a selection rich in the highest values, with near analogues and random picks from the rest.

In this test the target is T1, Cad1 (UniProt P24813).
T1 sequence: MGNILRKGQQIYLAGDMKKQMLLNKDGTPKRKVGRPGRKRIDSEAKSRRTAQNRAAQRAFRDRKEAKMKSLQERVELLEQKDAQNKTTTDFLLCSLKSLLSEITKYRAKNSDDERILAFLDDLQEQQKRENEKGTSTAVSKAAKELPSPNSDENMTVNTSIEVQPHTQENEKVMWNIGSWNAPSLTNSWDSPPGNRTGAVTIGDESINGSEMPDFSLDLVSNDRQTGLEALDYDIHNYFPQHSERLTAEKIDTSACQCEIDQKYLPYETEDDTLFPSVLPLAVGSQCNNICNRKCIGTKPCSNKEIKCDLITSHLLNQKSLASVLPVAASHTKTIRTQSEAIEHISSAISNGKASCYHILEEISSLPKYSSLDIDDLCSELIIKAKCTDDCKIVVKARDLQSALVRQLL
Nature of the test: PBM E-score (8-mer binding enrichment) (E-score (-0.5 to 0.5)); higher = stronger / more preferred TF binding. The conditions noted are these: protein concentration: 100 nM; construct: GST-full length. The procedure, abridged: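 Full-length yeast transcription factors or their DNA-binding domains, GST-tagged and expressed with PURExpress, were applied at about 100-200 nM to universal all-10-mer Agilent arrays. These arrays had been made double-stranded by primer extension on fresh or once-stripped slides. Detection used fluorescent anti-GST, normalisation used masliner, and E-scores for ungapped eight-base words pooled with reverse complements came from the Universal PBM Analysis Suite.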
Consider GGAAATCA, for which the “PBM E-score” value is 0.0778.
CTTCCGCA: the “PBM E-score” value worked out at 0.0248.
Take ACATGGCC: the “PBM E-score” value was 0.141.
Consider AGAAAGAA, for which the “PBM E-score” value was 0.0147.
For the sequence AGACATAA, the “PBM E-score” value was 0.0308.
The result for ATTGGTAA reads 0.257; that for GTTTGTAA, 0.137; that for ACTGCTTA, 0.132.
As for AGCAGATA, the figure is -0.0464.
As to ATATACTC, the “PBM E-score” value is -0.0465.
The result for AATTACTG reads 0.14.
As for CAATATTA, the figure is 0.187.
For the sequence AAAAGTGT, the “PBM E-score” value stood at -0.074.
The result for AGTATCTC reads 0.178; that for CGATCGAA, 0.106.
ACTAAAAA: the “PBM E-score” value came out at 0.107.
ATTAGTGG: the “PBM E-score” value was 0.163.
As for AAAAAATA, the figure is 0.0934.
As for GCGCTTAA, the “PBM E-score” value worked out at 0.106.
The result for AACACCAG reads -0.0336; that for CCGCGAAG, 0.12.
Turning to ATTTGTAC, the “PBM E-score” value was 0.119.
For the sequence AGTAAGGG, the “PBM E-score” value is 0.0236.
The result for CGTAAGCA reads 0.232; that for CAGATGCC, -0.141; that for CCTAGGCA, -0.0995.
In the case of CTATCAAC, the “PBM E-score” value was 0.219.
The result for AGCGATGG reads -0.0366; that for AGGCTGTA, -0.0168; that for TAGTATCA, 0.265.
Turning to AAACTAAA, the “PBM E-score” value was 0.141.
Consider AAAAGAAT, for which the “PBM E-score” value was found to be 0.257.
GCTGACAC: the “PBM E-score” value came out at 0.247.
On to TCGCGCGA, for which the “PBM E-score” value stood at 0.308.
The result for ATAACAAT reads 0.0624; that for TTATTAAA, 0.307; that for CAGCTCGA, 0.0283.
As for CGACTAAG, the figure is -0.00537; as for AAGGTTGC, -0.00934; as for CGAAGCTC, -0.231.
In the case of AACCTGCG, the “PBM E-score” value turned out to be -0.142.
In the case of ACCGCGAG, the “PBM E-score” value amounted to -0.00282.
Consider AGTAACAA, for which the “PBM E-score” value was 0.082.
In the case of CAACTTAA, the “PBM E-score” value is 0.0842.
The result for GCAAATCA reads 0.101; that for CGCTGTAG, -0.0927; that for GGGCCTCA, -0.0631.
The result for ATATCGTG reads 0.164; that for ATCGCGCC, 0.143.
The result for AAATATTC reads 0.249; that for ACGCTGAT, 0.166.
Take AATATCGG: the “PBM E-score” value was 0.183.
The result for AGATCAAT reads -0.021.
In the case of ACCCTAAG, the “PBM E-score” value worked out at -0.101.
As for ATGACTAC, the figure is -0.181.
The result for ATTTGTAA reads 0.411.
In the case of ACTCGAAA, the “PBM E-score” value is -0.0505.
For CAATAACA, the “PBM E-score” value is -0.0158.
The result for GAATCTGC reads 0.014; that for ATGCCCGA, -0.0531.
On to CAGTGGAA, for which the “PBM E-score” value was -0.0557.
For CAACAACA, the “PBM E-score” value was 0.269.
As for AAATTTGT, the figure is 0.277.
As for AGTCAAGA, the figure is 0.121; as for GCAAGAAC, 0.0479; as for ACACGCGA, 0.143.
As for ATCATAAC, the figure is 0.273.
ATATTACG: the “PBM E-score” value amounted to 0.24.
The result for ACTAGAAT reads 0.0557; that for CGGCGCGC, 0.258.
As for GGCGCGCA, the figure is 0.195; as for CTCGATTA, 0.276.
Regarding ACCGAGAT, the “PBM E-score” value is 0.0127.
As for GGTTTCAC, the figure is 0.00803; as for CTCCATAC, -0.104; as for AGTTCAGA, -0.104.
As for AATATCCG, the figure is 0.265; as for ATATATAT, 0.295; as for CAGTCCAG, -0.0544.
CGCTCCAA: the “PBM E-score” value turned out to be 0.0125.
The result for ATCAGCAT reads 0.192.
Consider AGCGAACA, for which the “PBM E-score” value is 0.195.
As for AAATTTGG, the figure is 0.075; as for AAGCACAT, 0.254; as for ACTTATCA, 0.116.
As for CCTCGCGA, the “PBM E-score” value was 0.121.
For AACGAACA, the “PBM E-score” value came to 0.269.
As for AAAAATTA, the figure is 0.254.
As for GCAATACA, the figure is 0.291.
With GGTAATTA, the “PBM E-score” value was 0.186.
As for ATTGAATC, the figure is -0.0423; as for AAACTTAA, 0.171.
As for TAATATTA, the figure is 0.424.
The result for AATTCGTA reads 0.0688; that for CGTGATTA, 0.303.
On to GATTACAA, for which the “PBM E-score” value was determined as 0.294.
Regarding ACCGCCTG, the “PBM E-score” value stood at -0.142.
Regarding CATAGCGG, the “PBM E-score” value amounted to -0.142.
As for CTTATAAC, the figure is 0.177; as for TACGGATA, 0.116; as for ACTCGAGG, 0.107.
As for CAGGGCTC, the figure is -0.158; as for AGAACCAA, -0.131; as for ATTAATTA, 0.263.
In the case of ATCGCGCA, the “PBM E-score” value was 0.0635.
The result for TTGACAAA reads 0.294.
As for GAACCGAC, the “PBM E-score” value was found to be 0.105.
The result for CATTGTAC reads 0.0995.
Take AGAATTAT: the “PBM E-score” value is 0.191.
As for AAGGTCGT, the figure is 0.0718.
The result for ACTGACCA reads -0.105.
